High-throughput results deposited in PubChem by several laboratories.
MBD2 inh = inhibitors of MBD2 binding to methylated DNA, primary screen, biochemical, TR-FRET, DNA-binding domain, human; MBD2 binding to methylated oligonucleotide; inhibition, % at 4.4 µM; 370,000 compounds, 0.31% hits; Methyl-CpG-binding domain protein 2 (Homo sapiens), Q9UBB5; in the data active means inhibition above about 13%
PRMT1 inh = PRMT1 methyltransferase inhibitors, primary screen, biochemical, fluorescence polarization | AID 652257, 2013 | Protein arginine N-methyltransferase 1 (Homo sapiens), Q99873 | 370,000 compounds, 1.3% hits | recombinant PRMT1, activity-based probe fluorescence polarization | inhibition, % at 2.79 µM;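 active means inhibition above about 21% made by adding two undisclosed values, limit read from the data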
Target sequence (Q99873 whole entry, looked up): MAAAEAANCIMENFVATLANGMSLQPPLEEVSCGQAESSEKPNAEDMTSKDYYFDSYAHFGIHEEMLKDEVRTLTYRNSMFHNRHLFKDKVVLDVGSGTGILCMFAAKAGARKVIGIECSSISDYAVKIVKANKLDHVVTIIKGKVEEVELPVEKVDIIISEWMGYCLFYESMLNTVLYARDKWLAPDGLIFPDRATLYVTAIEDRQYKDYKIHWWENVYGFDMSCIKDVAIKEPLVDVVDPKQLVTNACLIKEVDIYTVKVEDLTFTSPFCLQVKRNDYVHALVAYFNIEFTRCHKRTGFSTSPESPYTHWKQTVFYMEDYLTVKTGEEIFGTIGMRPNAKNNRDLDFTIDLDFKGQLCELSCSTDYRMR
PfG6PD inh = PfG6PD enzyme inhibitors, primary screen, biochemical, fluorescence intensity, uHTS. 350,000 compounds, 0.78% hits. AID 504690, 2011. PfGluPho enzyme, NADPH resazurin-diaphorase fluorescence. inhibition, % at 20 µM;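 active means inhibition reaching at least a set limit at 20 µM in the primary screen, cut at about 59% in these data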;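 further: 0% = DMSO wells with substrate and 100% = DMSO wells lacking glucose-6-phosphate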
M18AAP inhibitor = PfM18AAP inhibitors, malaria aminopeptidase, primary screen, biochemical, QFRET, recombinant enzyme; M18 aspartyl aminopeptidase (Plasmodium falciparum 3D7); H-Glu-NHMec fluorogenic cleavage; inhibition, % at 7.35 µM; 290,000 compounds, 1.2% hits; AID 1822, 2009;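 active means inhibition above the campaign mean inhibition over all tested compounds plus 3 SD, cut at about 28% in these data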;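 further: 0% = plate median of test compound wells and 100% = 2 mM ZnCl2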
UHRF1 binding = UHRF1 methylated DNA binding inhibitors, primary screen, counter-screen for MBD2 inhibitor project, biochemical, TR-FRET, human UHRF1, single concentration; inhibition, % at 4.4 µM; E3 ubiquitin-protein ligase UHRF1 (Homo sapiens), Q96T88; 370,000 compounds, 0.75% hits; UHRF1 binding to methylated oligo; in the data active means inhibition above about 21%;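 further: UHRF1 SRA domain binding a hemimethylated CpG hairpin DNA probe; 0% = median of test compound wells and 100% = reference inhibitor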
* hit, by the source's call; · = not tested or not shown. Rows were chosen to be rich in hits. Some 3.3% of all compounds tested hit in one or more screens of this group.

SMILES | MBD2 inh | PRMT1 inh | PfG6PD inh | M18AAP inhibitor | UHRF1 binding
COc1cc(O)c(CC=C(C)C)c(O)c1C(=O)CCc1ccc(O)cc1 | 1 | 1 | 18 | · | 23*
COc1cc(C(=O)N2CCN(C(=O)CC(C)C)CC2)cc(OC)c1OC | 9 | 3 | -5 | 0 | 31*
O=C(N[C@H]1CC[C@H](CCNS(=O)(=O)c2ccc(Cl)cc2)O[C@@H]1CO)c1cccc(F)c1 | 12 | 8 | · | · | 23*
CN1CCN(c2c([N+](=O)[O-])cnc3ccccc23)CC1 | -1 | -2 | 6 | · | 2
CC(CO)NS(=O)(=O)c1cc(Cl)ccc1F (stereo not drawn) | 12 | 0 | 7 | · | 26*
CN(C)Cc1c(C(C)(C)O)[nH]c2cc(C(F)(F)F)ccc12 | -1 | 0 | · | · | -4
CCn1c(SC)nnc1C1CCCN(CC(=O)Nc2ccccc2N2CCOCC2)C1 (stereo not drawn) | 2 | 1 | 3 | 4 | 1
COC(=O)CN(c1ccc(C)c(Cl)c1)S(C)(=O)=O | 2 | 0 | 6 | -5 | 1
NC(=O)C1CCN(C(=O)c2cccc(S(=O)(=O)N3CCc4ccccc4C3)c2)CC1 | -7 | -2 | 16 | 3 | -3
COc1cc(/C=C/C(=O)c2ccc3c(c2)OCO3)cc(Cl)c1O | -4 | -8 | 10 | 32* | -5
COC(=O)[C@H](CC(C)C)N(CCCc1cn(Cc2ccc(C)cc2)nn1)S(=O)(=O)c1ccccc1Br | -2 | -1 | · | · | -3
C/C(=N\Nc1ccc(F)cc1F)c1ccc(Br)s1 | -1 | 7 | 8 | -10 | 0
CCOC(=O)C(C)Oc1cc(Cl)c(C=O)cc1OC (stereo not drawn) | -1 | -1 | -3 | 2 | 62*
S=c1[nH]nc(-c2ccccc2)n1/N=C/C=C/c1ccco1 | 0 | 10 | 31 | 20 | 2
Cc1ccc([N+](=O)[O-])cc1NC(=O)c1cccnc1 | 5 | 4 | 18 | -7 | 39*
CC(OC(=O)CN1C(=O)NC2(CCCCC2C)C1=O)c1ccccc1 (stereo not drawn) | -3 | 1 | 11 | · | 0
O=C(NCCc1ccccc1)c1ccc(S(=O)(=O)N2CCCC2)cc1 | 1 | 2 | -1 | · | 0
COC(=O)C1CN(Cc2ccc(F)cc2)CCS(=O)(=O)N1Cc1ccc(F)cc1 (stereo not drawn) | 4 | -2 | · | · | -1
Cc1cc(C)n(CCc2nc(-c3cc4ccccc4o3)cs2)n1 | -5 | 2 | 15 | -3 | -2
O=C1CS/C(=N\N=C\c2ccccc2Cl)N1CC1CC1 | 11 | -1 | 1 | -5 | 25*
CCCc1cc(C(=O)Nc2sc(C)c(CC)c2C#N)no1 | 1 | 3 | 20 | -2 | -1
Cc1ccc(NS(=O)(=O)c2ccc(N3CCN(c4ccc(O)cc4)CC3)c([N+](=O)[O-])c2)c(C)c1 | 0 | 16 | 42 | 27 | -2
COc1ccc(S[C@]2(C(=O)N3CCN(c4ncccn4)CC3)CC(=O)N(C(=O)C3CC3)[C@@H]2c2ccc(OC)cc2)cc1 | -4 | -3 | · | · | -2
CCOC(=O)C1=C(Nc2ccc(Br)cc2)C(=O)N(CC)C1 | 7 | 0 | · | · | 0
COc1ccccc1Nc1ccc2c(O)cc(S(=O)(=O)O)cc2c1 | 24* | 37* | 32 | · | 47*
SMILES | MBD2 inh | PRMT1 inh | PfG6PD inh | M18AAP inhibitor | UHRF1 binding
O=C(CSc1n[nH]c(=O)n1C1CC1)N1N=C(c2ccc(Cl)cc2)CC1c1ccco1 (stereo not drawn) | 4 | 1 | 10 | 5 | 1
S=C(Nc1cccnc1)Nc1cccc2cnccc12 | 3 | 5 | 28 | 18 | -2
COc1cccc(OC)c1C(=O)N1CC(C)OC(C)C1 (stereo not drawn) | -3 | -2 | -15 | 6 | -1
O=S1(=O)CCOCCCN1Cc1ccccc1F | -3 | -2 | -4 | -3 | 41*
Cc1oc2c(c1C(=O)O)C(=O)c1ccccc1C2=O | -13 | 6 | 32 | 7 | -7
O=C(NC(=S)Nc1ccc2[nH]c(=O)[nH]c2c1)c1cccc(F)c1 | 1 | -4 | 9 | 11 | -3
COC(=O)C1CN(Cc2cn(Cc3ccccc3)nn2)CCS(=O)(=O)N1Cc1ccccc1 (stereo not drawn) | 6 | -1 | · | · | 28*
NNC(=O)C1C(O)CCC2CN3CCc4c([nH]c5ccccc45)C3CC21 (stereo not drawn) | -4 | 22* | 2 | · | -10
COc1ccc(S(=O)(=O)NC2CCCCC2)cc1F | 1 | -1 | -1 | -5 | -1
Cc1cccc(/C=N/NC(=O)c2c(-c3ccccc3)noc2C)c1O | -1 | -4 | 17 | 29* | 2
O=C(NCc1ccco1)c1cccc2c1C(=O)c1ccc(N3CCCC3)cc1S2(=O)=O | -25 | 37* | -3 | · | -22
O=C1C=CC(=O)N1c1ccc(OC(F)F)cc1 | 0 | 0 | 87* | -11 | 13
O=C(CSc1nnc(-c2ccccc2)n1-c1ccc(Cl)cc1)c1ccc(F)cc1 | 0 | -4 | · | · | -4
O=C(CSc1nnnn1C1CCCCC1)Nc1ccc2c(c1)OCO2 | 5 | 2 | -6 | -3 | 21*
CC(=O)NNc1nc(-c2ccc(NC(C)=O)cc2)cs1 | -2 | 2 | 6 | 31* | -4
Cc1ccccc1NC(=O)C[C@H]1CC[C@H]2[C@@H](COc3ccc(NC(=O)Nc4ccccc4)cc3C(=O)N2C)O1 | 8 | -2 | · | · | 5
Cc1cccc(N(Cc2ccccc2)C(=O)Cc2ccc(S(=O)(=O)N3CCOCC3)s2)c1 | 1 | 1 | 11 | · | 2
C=CCCC(=O)N1CCC(C(=O)NC2CCCc3ccccc32)CC1 (stereo not drawn) | -3 | 0 | · | · | 2
COC(=O)CCCn1cc(CN2CC(N3CCN(C)CC3)CS2(=O)=O)nn1 (stereo not drawn) | 8 | 3 | · | · | 24*
CC(C)CCN(CCC(C)C)C(CO)(CO)CO | 11 | 5 | 8 | 1 | 22*
COc1cc2c(cc1OC)C(C)N(C(=O)C1=NN(c3cccc(C)c3)C(=O)CC1)CC2 (stereo not drawn) | 10 | 2 | -8 | 5 | 22*
O=C(O)c1ccccc1C(=O)c1ccc(Sc2ccc(Cl)cc2)c([N+](=O)[O-])c1 | 0 | -2 | -33 | 0 | 21*
Nc1ccc2c(c1)C(=O)Cc1ccccc1S2 | 1 | 5 | 4 | 3 | 49*
